B1: 53 (nucleosome)
DNA 1: ATCCTGGAGAATCCCGGTGCCGAGGCCGCTCAATTGGTCGTAGACAGCTCTAGCATCAAGGCCACGCACGTACGCGCTGTCCCCCGCGTTTTAACCGCCAAGGGGATTACTCCCTAGTCTCCAGGCACGTGTCAGATATATACATCCTGTGAT
DNA 2: ATCACAGGATGTATATATCTGACACGTGCCTGGAGACTAGGGAGTAATCCCCTTGGCGGTTAAAACGCGGGGGACAGCGCGTACGTGCGTGGCCTTGATGCTAGAGCTGTCTACGACCAATTGAGCGGCCTCGGCACCGGGATTCTCCAGGAT
modifications: reconstituted with mouse histones H2A, H2B, H3.3 and H4
B2: 54 (nucleosome)
DNA 1: B1 DNA 1 with T56C, C57T, A58C, G60A, C62G, A64C, C65A
DNA 2: B1 DNA 2 with G89T, T90G, G92C, C94T, T96G, G97A, A98G
modifications: reconstituted with mouse histones H2A, H2B, H3.3 and H4
B3: 56 (nucleosome)
DNA 1: B1 DNA 1 with T56C, A58G, A59T, G60C, G61A, C62A, C63G, A64G, G66C, C67A
DNA 2: B1 DNA 2 with G87T, C88G, T90C, G91C, G92T, C93T, C94G, T95A, T96C, A98G
modifications: reconstituted with mouse histones H2A, H2B, H3.3 and H4
B4: 55 (nucleosome)
DNA 1: B1 DNA 1 with T56C, A58T, A59C, G60A, G61A, C62G, C63G, A64C, G66A
DNA 2: B1 DNA 2 with C88T, T90G, G91C, G92C, C93T, C94T, T95G, T96A, A98G
modifications: reconstituted with mouse histones H2A, H2B, H3.3 and H4
B5: 7 (nucleosome)
DNA 1: ATCCTGGAGTCAAGGCCAGCCGAGGCCGCTCAATTGGTCGTAGACAGCTCTAGCACCGCTTAAACGCACGTACGCGCTGTCCCCCGCGTTTTAACCGCCAAGGGGATTACTCCCTAGTCTCCAGGCACGTGTCAGATATATACATCCTGTGAT
DNA 2: ATCACAGGATGTATATATCTGACACGTGCCTGGAGACTAGGGAGTAATCCCCTTGGCGGTTAAAACGCGGGGGACAGCGCGTACGTGCGTTTAAGCGGTGCTAGAGCTGTCTACGACCAATTGAGCGGCCTCGGCTGGCCTTGACTCCAGGAT
modifications: reconstituted with mouse histones H2A, H2B, H3.3 and H4
B6: 46 (nucleosome)
DNA 1: ATCCTGGAGAATCCCGGTGCCGAGGCCGCTCAATTGGTCGTAGACAGCTCAAGGCCAGCTTAAACGCACGTACGCGCTGTCCCCCGCGTTTTAACCGCCAAGGGGATTACTCCCTAGTCTCCAGGCACGTGTCAGATATATACATCCTGTGAT
DNA 2: ATCACAGGATGTATATATCTGACACGTGCCTGGAGACTAGGGAGTAATCCCCTTGGCGGTTAAAACGCGGGGGACAGCGCGTACGTGCGTTTAAGCTGGCCTTGAGCTGTCTACGACCAATTGAGCGGCCTCGGCACCGGGATTCTCCAGGAT
modifications: reconstituted with mouse histones H2A, H2B, H3.3 and H4
B7: 59 (nucleosome)
DNA 1: B6 DNA 1 with A51T, G54C, C55A, A57C, A62T, A63C, C65A, C67G, A68C, G70A
DNA 2: B1 DNA 2 with C84T, T86G, G87C, G89T, G92A, C93A, C94A, T95G, T96C, A98G
modifications: reconstituted with mouse histones H2A, H2B, H3.3 and H4
B8: 51 (nucleosome)
DNA 1: B6 DNA 1 with A51T, G54T, C56A, C59G, T60C, T61C
DNA 2: B6 DNA 2 with A93G, A94G, G95C, G98T, C100A, T103A
modifications: reconstituted with mouse histones H2A, H2B, H3.3 and H4
B9: 48 (nucleosome)
DNA 1: B6 DNA 1 with A51T, A52C, G53A, G54A, C55G, C56G, A57C, G58C, C59A
DNA 2: B6 DNA 2 with G95T, C96G, T97G, G98C, G99C, C100T, C101T, T102G, T103A
modifications: reconstituted with mouse histones H2A, H2B, H3.3 and H4
B10: 58 (nucleosome)
DNA 1: B6 DNA 1 with A51T, G54C, C55A, A57C, A62C, C65G, A68C, C69A
DNA 2: B6 DNA 2 with G85T, T86G, G89C, T92G, T97G, G99T, C100G, T103A
modifications: reconstituted with mouse histones H2A, H2B, H3.3 and H4
B11: 47 (nucleosome)
DNA 1: B6 DNA 1 with C50T, A51C, G53A, C55G, A57C, G58A
DNA 2: B6 DNA 2 with C96T, T97G, G99C, C101T, T103G, G104A
modifications: reconstituted with mouse histones H2A, H2B, H3.3 and H4
B12: 52 (nucleosome)
DNA 1: B1 DNA 1 with A55T, T56C, C57A, A59G, G61C, C63A
DNA 2: B1 DNA 2 with G91T, C93G, T95C, G97T, A98G, T99A
modifications: reconstituted with mouse histones H2A, H2B, H3.3 and H4
B13: 57 (nucleosome)
DNA 1: B6 DNA 1 with A51T, G54C, C55A, A57C, T61C, A64G, C65G, G66C
DNA 2: B6 DNA 2 with C88G, G89C, T90C, A93G, T97G, G99T, C100G, T103A
modifications: reconstituted with mouse histones H2A, H2B, H3.3 and H4
B14: 50 (nucleosome)
DNA 1: B6 DNA 1 with A51T, G53T, G54C, C55A, C56A, A57G, T60C, T61A
DNA 2: B6 DNA 2 with A93T, A94G, T97C, G98T, G99T, C100G, C101A, T103A
modifications: reconstituted with mouse histones H2A, H2B, H3.3 and H4
B15: 49 (nucleosome)
DNA 1: B6 DNA 1 with A51T, A52T, G53C, G54A, C55A, C56G, A57G, G58C, T60A
DNA 2: B6 DNA 2 with A94T, C96G, T97C, G98C, G99T, C100T, C101G, T102A, T103A
modifications: reconstituted with mouse histones H2A, H2B, H3.3 and H4

Numbering of substitutions follows the chain as printed. Names may count otherwise.

For one experiment, the target named is NR5A2 wild type;histone octamer (Homo sapiens;, UniProt O00482;C0HKE1;Q6ZWY9;P84244;P62806 1-541;2-130;2-126;2-136;2-103, |). The experiment is described as follows: SeEN-seq (EMSA of nucleosome library followed by sequencing); 0.8 uM human NR5A2; 20 mM Tris-HCl pH 7.5, 120 mM NaCl, 1 mM MgCl2, 10 uM ZnCl2, 1 mM DTT, 100 ug/ml BSA, room temperature, 30 min; 0.1 uM nucleosome library; high values mean tight binding. A general note: Mobility shift assays separate free from complexed probe on a gel.
Turning to B1, the binding signal was 1.03 log2 enrichment (bound/unbound, relative to Widom 601).
As to B2, the binding signal was 0.993 log2 enrichment (bound/unbound, relative to Widom 601).
Consider B3, for which the binding signal was 0.684 log2 enrichment (bound/unbound, relative to Widom 601).
On the same count and under the same terms, in the case of B4 it was 1.2 log2 enrichment (bound/unbound, relative to Widom 601); in that of B5, 2.59 log2 enrichment (bound/unbound, relative to Widom 601).
The same measure, in the same setting: next, B6: 0.748 log2 enrichment (bound/unbound, relative to Widom 601).
The same measure, in the same setting: in the case of B7 it was 0.92 log2 enrichment (bound/unbound, relative to Widom 601).
As to B8, the binding signal is 0.595 log2 enrichment (bound/unbound, relative to Widom 601).
Same read-out and setting: next, B9: 0.867 log2 enrichment (bound/unbound, relative to Widom 601); B10: 0.651 log2 enrichment (bound/unbound, relative to Widom 601); B11: 1.01 log2 enrichment (bound/unbound, relative to Widom 601).
On the same count and under the same terms, in the case of B12 it was 0.917 log2 enrichment (bound/unbound, relative to Widom 601); in that of B13, 0.552 log2 enrichment (bound/unbound, relative to Widom 601).
Still for that read-out and setting: in the case of B14 it was 0.992 log2 enrichment (bound/unbound, relative to Widom 601).
Turning to B15, the binding signal was 1.14 log2 enrichment (bound/unbound, relative to Widom 601).

The next experiment deals with mouse Nr5a2 wild type;histone octamer (Mus musculus;, UniProt P45448;C0HKE1;Q6ZWY9;P84244;P62806 1-560;2-130;2-126;2-136;2-103, |). Kind of experiment: SeEN-seq (EMSA of nucleosome library followed by sequencing); 1.2 uM mouse Nr5a2; 20 mM Tris-HCl pH 7.5, 120 mM NaCl, 1 mM MgCl2, 10 uM ZnCl2, 1 mM DTT, 100 ug/ml BSA, room temperature, 30 min; 0.1 uM nucleosome library; high values mean tight binding.
Take B1: the binding signal was 1.17 log2 enrichment (bound/unbound, relative to Widom 601).
On to B2, for which the binding signal is 1 log2 enrichment (bound/unbound, relative to Widom 601).
On the same count and under the same terms, next, B3: 0.45 log2 enrichment (bound/unbound, relative to Widom 601); B4: 0.957 log2 enrichment (bound/unbound, relative to Widom 601).
Consider B5, for which the binding signal is 2.08 log2 enrichment (bound/unbound, relative to Widom 601).
Same read-out and setting: next, B6: 0.651 log2 enrichment (bound/unbound, relative to Widom 601); B7: 0.823 log2 enrichment (bound/unbound, relative to Widom 601); B8: 0.567 log2 enrichment (bound/unbound, relative to Widom 601).
Same read-out and setting: in the case of B9 it was 0.815 log2 enrichment (bound/unbound, relative to Widom 601).
The same measure, in the same setting: next, B10: 0.747 log2 enrichment (bound/unbound, relative to Widom 601); B11: 1.07 log2 enrichment (bound/unbound, relative to Widom 601).
On to B12, for which the binding signal is 1.16 log2 enrichment (bound/unbound, relative to Widom 601).
The same measure, in the same setting: in the case of B13 it was 0.504 log2 enrichment (bound/unbound, relative to Widom 601).
Still for that read-out and setting: next, B14: 1.01 log2 enrichment (bound/unbound, relative to Widom 601); B15: 1.11 log2 enrichment (bound/unbound, relative to Widom 601).
